Source: PubChem BioAssay (National Center for Advancing Translational Sciences (NCATS))
DT40 TDP1 no CPT – qHTS for Inhibitors of human tyrosyl-DNA phosphodiesterase 1 (TDP1): qHTS in cells in absence of CPT | hit rate 15% among 420,000 | Potency, µM (doses to about 46.2 µM), without a hit: at the highest dose activity change, negative = growth inhibition, hits mostly inhibitors | DT40 Tdp1-/- hTDP1 cells, no CPT, ATP luminescence, 48 h; note: potency is the fitted concentration of half-maximal effect; nearly all actives have a fitted effect of over 55% in size
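Chicken DT40 Tdp1-/- cells stably complemented with human TDP1 were seeded at 400 cells/well with DMSO in place of 20 nM camptothecin. After compound pinning, cells grew at least 48 hr at 37 °C; viability read by CellTiter-Glo luminescence.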
TDP1 inh – inhibitors of human tyrosyl-DNA phosphodiesterase TDP1; hit rate 0.28% among 350,000; Potency, µM (highest dose often 130 µM), for inactives: at the top dose activity change, negative = inhibition, usual class: inhibitors; recombinant TDP1, AlphaScreen DNA substrate cleavage; AID 485290; Q9NUW8; note: potency is the fitted concentration of half-maximal effect; nearly all actives have a fitted effect of over 40% in size
Target sequence (Q9NUW8 whole entry, looked up): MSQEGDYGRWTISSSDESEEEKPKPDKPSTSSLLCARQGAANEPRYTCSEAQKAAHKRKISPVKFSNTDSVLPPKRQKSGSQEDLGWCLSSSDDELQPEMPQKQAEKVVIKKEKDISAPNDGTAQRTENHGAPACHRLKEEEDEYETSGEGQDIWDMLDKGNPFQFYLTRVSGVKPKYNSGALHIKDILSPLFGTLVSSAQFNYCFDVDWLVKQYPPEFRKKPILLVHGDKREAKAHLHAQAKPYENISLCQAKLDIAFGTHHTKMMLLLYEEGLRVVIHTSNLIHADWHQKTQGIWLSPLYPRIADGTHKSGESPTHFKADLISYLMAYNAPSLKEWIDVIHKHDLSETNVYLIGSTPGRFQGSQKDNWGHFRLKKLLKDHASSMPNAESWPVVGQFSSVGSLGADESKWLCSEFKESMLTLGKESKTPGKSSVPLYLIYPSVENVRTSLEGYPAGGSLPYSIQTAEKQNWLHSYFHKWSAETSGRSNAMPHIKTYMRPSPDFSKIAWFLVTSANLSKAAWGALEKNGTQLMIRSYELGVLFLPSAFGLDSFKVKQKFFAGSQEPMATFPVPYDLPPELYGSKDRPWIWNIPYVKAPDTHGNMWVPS
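Recombinant human Tdp1 (E. coli-expressed, 1 nM final) preincubated with compounds 15 min at room temperature, then 5'-biotin/3'-phosphotyrosine-FITC DNA substrate (15 nM final) added for 5 min. AlphaScreen beads (10 ug/ml final) added 10 min; cleavage lowers signal.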
IL1B secr inh – blocks inflammasome-driven IL-1 beta release | AID 743279 | activity change, % at 57.5 µM | hit rate 4.7% among 360,000 | THP-1 LPS/ATP IL-1B secretion, AlphaLISA, 16 h; hits give low values; in the data active = activity change below about -50%; inconclusive = mostly about -30% to -49%
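THP-1 cells pretreated 1 hr with compounds (up to 57.5 uM final), then stimulated with LPS (250 ng/mL final) plus ATP (1.25 mM final); secreted IL-1B measured by AlphaLISA after 16 hr, decreased signal indicating inhibition.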
TDP1 cell CPT – DT40-hTDP1 cell growth loss with CPT; chicken DT40 Tdp1-/-;hTDP1 cells + 20 nM CPT, ATP luminescence, 48 h; Potency, µM (top dose mostly 46.2 µM), for the others: at the top dose activity change, negative = growth inhibition, usual class: inhibitors; hit rate 12% among 420,000; note: potency is the fitted concentration of half-maximal effect; nearly all actives have a fitted effect of over 55% in size
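Cell growth measured by CellTiter-Glo luminescence after a minimum 48 h, 37 C compound exposure with 20 nM CPT in Tdp1-knockout DT40 cells stably expressing hTDP1, seeded 400/well; qHTS titration format.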
CtBP-E1A blk – CtBP/E1A binding inhibition. AlphaScreen GST-E1A/His-CtBP binding, 1536-well; hits give low values. activity change, % (concentration not given with the values). hit rate 0.49% among 340,000; in the data active = activity change below about -65%; inconclusive = mostly about -30% to -63%
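Homogeneous bead-based format: GST-tagged E1A captured on glutathione donor beads, His-tagged CtBP on nickel acceptor beads; compounds precede bead addition by 2 h at 37 °C.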
Six1-Eya2 blk – Six1/Eya2 interaction inhibition. Q15475+O00167. AlphaScreen GST-Six1/His-Eya2 binding, biochemical; hits give low values. activity change, % (no concentration beside the values). hit rate 0.56% among 360,000; in the data active = activity change below about -65%; inconclusive = mostly about -30% to -63%
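GST-Six1 + His-Eya2 (5X stock: 250/500 nM); Tris pH 8.0, 300 mM NaCl, 0.05% BSA, 0.02% Tween 20; GSH donor/Ni acceptor beads; 1 h 37 °C dark; AlphaScreen readout.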
* marks the source's active call; other numbers are inactive results; ? = inconclusive; · = no result shown; ! = not active in a repeat; [ ] = remark or other dose. Most compounds without a hit are left out; they make up all but 18% or so of the library. Unless noted, calls come from the whole dose curve; as a rule, active = well fitted curve in the direction sought with a large enough effect; inconclusive = small, poorly fitted or top-dose-only effect, or another doubt; inactive = no such curve, though single readings can be large; an effect the other way counts as inactive or inconclusive. % is set by controls: 0 for no effect and ±100 for the full control effect.

SMILES | DT40 TDP1 no CPT | TDP1 inh | IL1B secr inh | TDP1 cell CPT | CtBP-E1A blk | Six1-Eya2 blk
COc1ccc(CNC(=O)Cn2ccc3cc(S(=O)(=O)N4CCCCCC4)ccc32)c(OC)c1 | ? | 3% | · | ? | · | ·
O=C(Cc1ccc([N+](=O)[O-])cc1)N1N=C(C2CC2)CC1(O)C(F)(F)F (configuration not stated) | ? | 2% | 26 | 26µM* | -13 | -1
COc1ccc(CN2C(=O)C(NC(=O)c3ccc(C)cc3)(C(F)(F)F)N=C2c2ccccc2)cc1 (configuration not stated) | 23µM* | 6% | · | 23µM* | · | ·
C=CCOc1ccccc1CN1CCN(CCc2ccccc2)C(CCO)C1 (configuration not stated) | ? | · | -15 | -17% | 0 | -1
Cc1ccc2c(c1)[C@H]1[C@H](CO2)[C@H](c2ccccc2)[C@]2(C)C(=O)Nc3ccc(F)cc3C(=O)N12 | 21µM* | · | -61* | 21µM* | -3 | -7
CC(C)OCCCN(Cc1ccco1)C(=O)c1cc2c(s1)-c1ccccc1OC2 | · | -14% | · | · | · | ·
COc1ccc(Cl)c(CNC[C@H]2O[C@@H](n3cnc(C(N)=O)n3)[C@H](O)[C@@H]2O)c1 | 0% | · | 6 | -10% | 1 | -2
Cc1sc2ncn(CC(=O)NCCCN3CC(C)CC(C)C3)c(=O)c2c1S(=O)(=O)N1CC(C)CC(C)C1 (configuration not stated) | ? | 5% | 0 | 18µM* | -15 | 10
CCC(C)[C@H](NC(=O)[C@@H]1Cc2c([nH]c3ccccc23)C2c3ccccc3C(=O)N21)C(=O)NCC1CCCO1 (some centres not stated) | 16µM* | · | -20 | ? | -4 | -5
CCCCC(Sc1nc(C)c(Cc2ccccc2)c(=O)[nH]1)C(=O)O (configuration not stated) | -12% | · | -6 | -4% | · | 0
Oc1ccc(Nc2nc(-c3cccs3)cs2)cc1 | 6% | -3% | -3 | -7% | 6 | 2
O=c1onc(-c2ccccc2)n1-c1cc(Cl)cc(Cl)c1 | -12% | · | 28 | 18% | 0 | 11
COc1ccc(-c2nc3ncnn3cc2C)cc1F | 0% | -3% | 21 | 6% | -2 | 6
CCOc1cc(C2C(C(=O)N3CCOCC3)=C(C)NC3=C2C(=O)CCC3)ccc1O (configuration not stated) | 4% | 6% | 12 | -24% | 9 | 7
Cc1ccc(S(=O)(=O)N2C[C@@H]3[C@H]4CC[C@H](C4)[C@@H]3[C@@H](C)[C@@H]2c2cn(Cc3ccccc3)c3ccc(F)cc23)cc1 | 21µM* | 0%[56.1 µM] | -7 | 21µM* | -11 | ?
O=C(CSc1n[nH]c(-c2ccccn2)n1)Nc1ccccc1 | ? | 4% | 178 | 23µM* | -101* | -95*
C/C=C\C=C/C(=O)Nc1cccc(C2=NOC3(C2)C[C@@H](C(N)=O)N(C(=O)c2ccccc2)C3)c1 (some centres not stated) | · | 5% | · | · | · | ·
O=C(c1ccccc1F)N1CCC2CC1c1cc(N3CCCCC3)ccc12 (configuration not stated) | 18µM* | · | 37 | ? | -25 | -24
CCc1ccc(NC(=O)C(NS(=O)(=O)c2cccc3nsnc23)c2ccccc2)cc1 (configuration not stated) | 26µM* | 5% | -30 | ? | -20 | -12
CCOC(=O)c1c(C)[nH]c(C)c1C(=O)CSc1nc2ccccc2c(=O)n1-c1ccc(CC)cc1 | 6.5µM* | 8% | 0 | 12µM* | -12 | -18
O=C1NC[C@H](Cc2ccc(O)cc2)N(C[C@@H]2CCCN2C[C@H](Cc2ccc(O)cc2)N2C[C@H](Cc3ccccc3)N(CC3CCCCC3)C(=O)C2=O)C1=O | -18% | · | 0 | -13% | -10 | 3
CCOC(=O)c1ccc(N=C2NC(=O)CS2)cc1 | -10% | 0% | -7 | -9% | 5 | 6
CCCN(C(=O)CCCSc1nc2ccccc2[nH]1)c1c(N)n(Cc2ccccc2)c(=O)[nH]c1=O | -11% | -7% | 35 | -8% | -4 | 17
Cc1cc(C)cc(NC(=O)C2CCN(S(=O)(=O)c3c(C)noc3/C=C/c3ccco3)CC2)c1 | 15µM* | 0% | · | 23µM* | · | ·
CC(=O)C[C@@H]1SC[C@H](c2ccccc2)N1S(=O)(=O)c1ccc(C)cc1 | 15µM* | · | -9 | 15µM* | 0 | 7
SMILES | DT40 TDP1 no CPT | TDP1 inh | IL1B secr inh | TDP1 cell CPT | CtBP-E1A blk | Six1-Eya2 blk
NS(=O)(=O)c1ccc(NC2=CC(=O)C(=O)c3ccccc32)cc1 | 2.6µM* | · | -78* | 8.2µM* | ? | -4
Cn1nc(NC(=O)C(F)(F)F)c2ncc(-c3ccccc3)nc21 | ? | · | -20 | 8% | -6 | 0
COc1ccccc1Nc1ccc2c(O)cc(S(=O)(=O)O)cc2c1 | 3% | · | 20 | 15% | -88* | -79*
CN1C2C=CC(=O)C1C1C(=O)N(c3ccccc3)C(=O)C12 (configuration not stated) | 18µM* | · | -118* | 18µM* | 11 | 0
CCN(CC)C(=O)CSc1ncccc1-c1nc2ccccc2[nH]1 | -11% | 4% | 8 | -20% | -10 | -8
C/C(=N\NC(=O)c1ccc(CN2CCc3ccccc3C2)cc1)c1ccccc1O | 8.2µM* | 4% | 163 | 12µM* | -22 | -26
O=[N+]([O-])c1cccc(NN=Nc2ccccc2)c1 | -1% | · | 14 | -21% | -4 | -25
Cn1c(=O)c2c(SCC(=O)Nc3ccc4c(c3)OCCO4)nc(CC(C)(C)C)nc2n(C)c1=O | ? | 3% | 7 | 26µM* | 2 | 2
CCC1CCC2(CC1)NC(=O)N(CC(=O)Nc1cc(C)on1)C2=O (configuration not stated) | -6% | 0% | 8 | -21% | 10 | 4
Cc1cccc(N2C(=O)C(Oc3ccc(Cl)cc3Cl)C2C(=O)O)c1C (configuration not stated) | ? | 8% | 15 | ? | 6 | 4
CC(=O)c1cccc(-c2ccnc3c2CC(C(=O)Nc2ccc(F)c(Cl)c2)O3)c1 (configuration not stated) | 21µM* | · | -25 | 18µM* | ? | -24
Cn1c(O)c(C(C#N)=C2N=c3ccccc3=N2)c2ccccc21 | 12µM* | 4% | 30 | 8.2µM* | 11 | 3
Clc1ccc(OCCn2cnc3ccccc32)cc1 | 18µM* | 12% | 0 | 23µM* | -7 | 7
COc1ccc(-n2c(=O)c(-c3cccs3)nc3cncnc32)cc1 | 12% | · | · | 9% | · | ·
O=C(Nc1cccc(Cl)c1)Nc1ccc2c(c1)OCO2 | 16µM* | 2% | ? | ? | -9 | -19
O=C1CCCN1C(=O)CSc1nnnn1-c1ccccc1 | 0% | 0% | 11 | -9% | · | 0
O=C(Cn1ccccc1=O)c1ccc(Cl)cc1 | 8% | 1% | -17 | 2% | · | 5
O=C(Nc1ccc(Oc2ccccc2)nc1)C1CCCCN1Cc1ccco1 (configuration not stated) | 4.1µM* | 3% | 40 | 4.1µM* | -12 | -9
